According to PubChem BioAssay (Tox21):
Records with an inconclusive call do not appear. Entries that show only a call come without a potency. Unmarked numbers belong to inactive results. Activity calls are given as the source filed them. Calls follow the shape of the dose curve; as a rule, active = well fitted curve in the direction sought with a large enough effect in the repeat runs; inconclusive = weak or mixed curves; inactive = no such curve, though single readings can be large; an effect the other way counts as inactive or inconclusive.

Key:
[1] = target: Cytochrome P450 2C19 (Homo sapiens) (UniProt P33261); assay: Cytochrome P450 Family 2 Subfamily C Member 19 (CYP2C19) small molecule antagonists: luciferase reporter qHTS assay (AID 1671197); settings: P450-Glo CYP2C19 enzyme, luciferin luminescence, 1 h; series mostly up to 52.9 µM; also: nearly all actives have a fitted effect of over 65% in size; also: potency is read from the fitted curve at half-maximal effect
Chain of Cytochrome P450 2C19 (Homo sapiens) (P33261 whole entry, looked up): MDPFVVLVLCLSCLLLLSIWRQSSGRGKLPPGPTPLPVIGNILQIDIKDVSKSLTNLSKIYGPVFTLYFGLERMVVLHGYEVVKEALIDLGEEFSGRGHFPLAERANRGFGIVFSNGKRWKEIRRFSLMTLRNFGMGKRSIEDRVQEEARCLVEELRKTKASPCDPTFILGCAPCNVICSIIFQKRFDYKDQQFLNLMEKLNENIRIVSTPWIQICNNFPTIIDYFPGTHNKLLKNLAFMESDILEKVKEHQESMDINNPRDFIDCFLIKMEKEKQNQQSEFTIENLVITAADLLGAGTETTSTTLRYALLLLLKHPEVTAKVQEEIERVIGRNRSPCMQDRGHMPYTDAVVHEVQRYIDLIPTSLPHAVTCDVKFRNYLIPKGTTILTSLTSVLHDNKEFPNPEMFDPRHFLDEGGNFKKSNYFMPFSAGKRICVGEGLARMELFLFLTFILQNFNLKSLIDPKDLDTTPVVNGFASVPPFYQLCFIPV
Summary of the method: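 Enzyme-substrate mix with proluciferin substrate (P450-Glo CYP2C19 system) preincubated with compounds 10 min at room temperature; NADPH regeneration solution added, 37C for 1 h; detection reagent stops reaction, luminescence read after 20 min. Ketoconazole positive control.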

[2] = target: Cytochrome P450 2C9 (Homo sapiens) (UniProt P11712); assay: Cytochrome P450 Family 2 Subfamily C Member 9 (CYP2C9) small molecule antagonists: luciferase reporter qHTS assay (AID 1671198); settings: P450-Glo CYP2C9 enzyme assay, luciferin luminescence; series mostly up to 115 µM; also: nearly all actives have a fitted effect of over 50% in size; also: potency is read from the fitted curve at half-maximal effect
Chain of Cytochrome P450 2C9 (Homo sapiens) (P11712 whole entry, looked up): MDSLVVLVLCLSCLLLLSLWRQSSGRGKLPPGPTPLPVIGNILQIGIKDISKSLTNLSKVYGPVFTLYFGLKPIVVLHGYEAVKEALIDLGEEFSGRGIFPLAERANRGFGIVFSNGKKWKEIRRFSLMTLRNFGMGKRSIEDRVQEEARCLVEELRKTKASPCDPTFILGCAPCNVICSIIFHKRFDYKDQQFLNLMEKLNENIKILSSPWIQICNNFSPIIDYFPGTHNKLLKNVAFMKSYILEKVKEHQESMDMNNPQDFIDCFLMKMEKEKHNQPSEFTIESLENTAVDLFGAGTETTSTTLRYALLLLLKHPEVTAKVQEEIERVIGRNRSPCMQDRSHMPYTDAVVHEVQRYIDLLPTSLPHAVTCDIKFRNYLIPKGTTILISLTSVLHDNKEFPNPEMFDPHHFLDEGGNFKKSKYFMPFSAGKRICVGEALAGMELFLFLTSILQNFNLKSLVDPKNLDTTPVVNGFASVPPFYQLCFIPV
Summary of the method: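 Enzyme-substrate mix preincubated with compound 10 min at room temperature; reaction started with NADPH regeneration solution, 1 h 37C. Luminescent luciferin product read after 20 min detection reagent.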

[3] = target: Cytochrome P450 1A2 (Homo sapiens) (UniProt P05177); assay: Cytochrome P450 Family 1 Subfamily A Member 2 (CYP1A2) small molecule antagonists: luciferase reporter qHTS assay (AID 1671199); settings: P450-Glo CYP1A2 enzyme, luciferin luminescence, 1 h; series mostly up to 53 µM; also: nearly all actives have a fitted effect of over 50% in size; also: potency is read from the fitted curve at half-maximal effect
Chain of Cytochrome P450 1A2 (Homo sapiens) (P05177 whole entry, looked up): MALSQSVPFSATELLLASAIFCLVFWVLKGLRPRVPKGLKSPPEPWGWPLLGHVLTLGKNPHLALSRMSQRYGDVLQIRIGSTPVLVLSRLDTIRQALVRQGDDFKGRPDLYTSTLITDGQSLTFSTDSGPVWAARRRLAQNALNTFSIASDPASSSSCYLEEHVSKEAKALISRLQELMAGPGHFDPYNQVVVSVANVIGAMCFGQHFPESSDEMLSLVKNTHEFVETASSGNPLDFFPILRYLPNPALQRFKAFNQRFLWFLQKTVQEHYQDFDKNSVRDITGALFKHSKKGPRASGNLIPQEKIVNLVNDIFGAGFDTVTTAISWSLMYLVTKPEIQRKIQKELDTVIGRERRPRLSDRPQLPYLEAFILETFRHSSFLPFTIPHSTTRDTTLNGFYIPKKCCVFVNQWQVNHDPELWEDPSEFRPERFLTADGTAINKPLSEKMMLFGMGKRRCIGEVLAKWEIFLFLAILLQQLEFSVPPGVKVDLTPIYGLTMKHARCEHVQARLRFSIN
Summary of the method: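 Compounds were incubated with CYP1A2 and a luminogenic proluciferin substrate for 10 min at room temperature before the reaction was started with NADPH regeneration solution. After 1 h, detection reagent was added and light output, proportional to CYP activity, was recorded.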

[4] = target: Voltage-gated inwardly rectifying potassium channel KCNH2 (Homo sapiens) (UniProt Q12809); assay: Human Ether-a-go-go-Related Gene (hERG) channel small molecule antagonists: fluorescence cell-based qHTS assay (AID 1671200); settings: hERG-U2OS cells, FluxOR thallium flux fluorescence; series mostly up to 76.8 µM; also: nearly all actives have a fitted effect of over 50% in size; also: potency is read from the fitted curve at half-maximal effect;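 as to activity change, negative = inhibition: hERG-expressing U2OS cells given a thallium stimulus after FluxOR II dye loading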
Chain of Voltage-gated inwardly rectifying potassium channel KCNH2 (Homo sapiens) (Q12809 whole entry, looked up): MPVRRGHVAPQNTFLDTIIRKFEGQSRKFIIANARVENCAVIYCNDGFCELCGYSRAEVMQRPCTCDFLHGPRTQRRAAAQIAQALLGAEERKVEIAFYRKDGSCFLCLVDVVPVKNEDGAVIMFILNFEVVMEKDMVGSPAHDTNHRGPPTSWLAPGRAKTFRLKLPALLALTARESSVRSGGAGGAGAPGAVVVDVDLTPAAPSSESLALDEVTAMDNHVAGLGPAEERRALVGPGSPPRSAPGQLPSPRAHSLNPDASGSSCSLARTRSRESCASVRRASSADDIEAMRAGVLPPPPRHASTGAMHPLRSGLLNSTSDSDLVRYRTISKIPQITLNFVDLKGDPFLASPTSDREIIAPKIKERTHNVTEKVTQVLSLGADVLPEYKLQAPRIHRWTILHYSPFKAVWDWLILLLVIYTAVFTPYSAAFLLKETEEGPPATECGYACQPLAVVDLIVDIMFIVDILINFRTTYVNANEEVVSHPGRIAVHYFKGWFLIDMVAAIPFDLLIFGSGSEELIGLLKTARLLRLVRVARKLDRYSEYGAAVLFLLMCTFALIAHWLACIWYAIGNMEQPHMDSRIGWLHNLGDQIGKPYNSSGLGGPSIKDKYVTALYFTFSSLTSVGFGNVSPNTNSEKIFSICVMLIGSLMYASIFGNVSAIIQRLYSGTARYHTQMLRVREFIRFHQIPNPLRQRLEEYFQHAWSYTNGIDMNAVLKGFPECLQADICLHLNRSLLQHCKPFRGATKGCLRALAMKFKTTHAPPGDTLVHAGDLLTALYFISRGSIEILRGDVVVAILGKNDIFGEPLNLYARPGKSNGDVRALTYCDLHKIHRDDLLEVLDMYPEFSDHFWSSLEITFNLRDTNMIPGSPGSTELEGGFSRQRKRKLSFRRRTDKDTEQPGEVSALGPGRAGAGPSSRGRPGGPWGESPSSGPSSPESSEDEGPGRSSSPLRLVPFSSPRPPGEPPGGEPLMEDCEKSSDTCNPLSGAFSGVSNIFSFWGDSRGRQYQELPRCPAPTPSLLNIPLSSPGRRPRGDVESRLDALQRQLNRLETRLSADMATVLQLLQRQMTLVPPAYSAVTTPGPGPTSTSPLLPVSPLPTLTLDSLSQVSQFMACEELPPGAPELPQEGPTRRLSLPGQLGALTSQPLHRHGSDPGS
Summary of the method: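 In this thallium-flux screen, overnight-cultured U2OS cells bearing the channel are dye-loaded in darkness for an hour, rested 10 min at room temperature, and then monitored kinetically at 480/540 nm for two minutes post-stimulus.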

[5] = target: Cytochrome P450 3A4 (Homo sapiens) (UniProt P08684); assay: Cytochrome P450 Family 3 Subfamily A Member 4 (CYP3A4) small molecule antagonists: luciferase reporter qHTS assay (AID 1671201); settings: P450-Glo CYP3A4 enzyme, luciferin luminescence, 1 h; series mostly up to 115 µM; also: nearly all actives have a fitted effect of over 50% in size
Chain of Cytochrome P450 3A4 (Homo sapiens) (P08684 whole entry, looked up): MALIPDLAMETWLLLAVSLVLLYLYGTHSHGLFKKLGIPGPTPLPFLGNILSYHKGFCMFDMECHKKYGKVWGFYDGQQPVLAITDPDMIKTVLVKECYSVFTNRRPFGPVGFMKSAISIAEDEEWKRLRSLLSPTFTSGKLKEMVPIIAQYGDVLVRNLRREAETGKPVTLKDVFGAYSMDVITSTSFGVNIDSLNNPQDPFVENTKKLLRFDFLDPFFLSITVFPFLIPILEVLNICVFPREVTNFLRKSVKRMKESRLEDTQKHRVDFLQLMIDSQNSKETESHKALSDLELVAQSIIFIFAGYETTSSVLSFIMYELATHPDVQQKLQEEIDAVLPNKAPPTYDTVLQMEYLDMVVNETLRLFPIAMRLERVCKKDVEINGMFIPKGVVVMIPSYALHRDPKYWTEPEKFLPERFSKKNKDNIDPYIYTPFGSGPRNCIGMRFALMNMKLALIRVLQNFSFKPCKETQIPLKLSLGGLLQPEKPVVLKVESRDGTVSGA
Summary of the method: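 CYP3A4 activity was followed with a P450-Glo proluciferin substrate. Test compounds in DMSO were preincubated 10 min; NADPH regeneration then ran 1 h, and light output was read 20 min after detection reagent.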

| SMILES | Potency [1] | Potency [2] | Potency [3] | Potency [4] | Potency [5] | activity change, negative = inhibition [2] | activity change, negative = inhibition [4] | activity change, negative = inhibition [5] |
| --- | --- | --- | --- | --- | --- | --- | --- | --- |
| CCCc1nn(C)c2c(=O)[nH]c(-c3cc(S(=O)(=O)N4CCN(C)CC4)ccc3OCC)nc12 | inactive | 30.9 µM (active) | inactive | – | – | – | – | – |
| N[C@H](C(=O)O)[C@@H](O)c1ccc(O)c(O)c1 | inactive | inactive | inactive | inactive | inactive | – | – | – |
| Nc1ccn([C@@H]2O[C@H](CO)[C@@H](O)C2(F)F)c(=O)n1 | inactive | inactive | inactive | inactive | inactive | – | – | – |
| CCN(Cc1ccccc1)c1ccccc1 | 1.76 µM (active) | 35.1 µM (active) | 35.1 µM (active) | inactive | inactive | – | – | – |
| O=C(O)CC(C(=O)O)S(=O)(=O)O (stereo unspecified) | 8.94 µM (active) | inactive | 31.7 µM (active) | inactive | inactive | – | – | – |
| CC1=CCC(O)(C(C)C)CC1 (stereo unspecified) | inactive | inactive | inactive | inactive | inactive | – | – | – |
| CC(C)COC(=O)c1ccc(N)cc1 | 21.9 µM (active) | 13.8 µM (active) | 6.92 µM (active) | inactive | – | – | – | – |
| C=C(C)C(=O)OCCOCCOCCOCCOC(=O)C(=C)C | 71 µM (active) | 63.3 µM (active) | 63.3 µM (active) | inactive | – | – | – | – |
| CCCCc1ccc2c(n1)[C@@H](c1ccc(OC)cc1C[C@H](C)C(=O)O)[C@H](C(=O)O)[C@H]2c1ccc2c(c1)OCO2 | inactive | 35.6 µM (active) | inactive | inactive | inactive | – | – | – |
| CC[N+](CC)(CC)CCOc1cccc(OCC[N+](CC)(CC)CC)c1OCC[N+](CC)(CC)CC | inactive | inactive | inactive | inactive | inactive | – | – | – |
| CCCC[N+](C)(CCCC)CCCC | inactive | inactive | inactive | inactive | inactive | – | – | – |
| Nc1ccncc1N | inactive | inactive | inactive | inactive | inactive | – | – | – |
| COc1cc(C(=O)OC(COCCC(C)C)CN2CCOCC2)cc(OC)c1OC (stereo unspecified) | 3.47 µM (active) | 3.09 µM (active) | inactive | inactive | – | – | – | – |
| CC(=O)N1C[C@H](O)C[C@H]1C(=O)O | inactive | inactive | inactive | inactive | inactive | – | – | – |
| CCO[Si](OCC)(OCC)c1ccccc1 | inactive | inactive | inactive | inactive | – | – | – | – |
| COc1cc(C(=O)NCc2ccc(OCCN(C)C)cc2)cc(OC)c1OC | inactive | inactive | inactive | inactive | – | – | – | – |

| SMILES | Potency [1] | Potency [2] | Potency [3] | Potency [4] | Potency [5] | activity change, negative = inhibition [2] | activity change, negative = inhibition [4] | activity change, negative = inhibition [5] |
| --- | --- | --- | --- | --- | --- | --- | --- | --- |
| C[N+]1(C)CCCC(OC(=O)C(O)(c2ccccc2)c2ccccc2)C1 (stereo unspecified) | inactive | inactive | inactive | inactive | inactive | – | – | – |
| C=C(C)C(=O)OCC(O)CO (stereo unspecified) | inactive | inactive | inactive | inactive | inactive | – | – | – |
| CO[C@@]1(NC(=O)CSC[C@@H](N)C(=O)O)C(=O)N2C(C(=O)O)=C(CSc3nnnn3C)CS[C@@H]21 | inactive | inactive | inactive | inactive | inactive | – | – | – |
| [K+] | inactive | inactive | inactive | inactive | inactive | – | – | – |
| CC1(C)OC[C@@H](COC(=O)CCc2ccc(OC[C@@H](O)CNCCNC(=O)N3CCOCC3)cc2)O1 | inactive | inactive | inactive | inactive | inactive | – | – | – |
| O=C1CCCCCCCCCCCCCCO1 | inactive | – | – | – | – | – | – | – |
| CN(C)C(=O)Oc1ccc[n+](C)c1 | inactive | inactive | inactive | inactive | inactive | – | – | – |
| CCOc1c(N2CCOCC2)cnn(C)c1=O | inactive | inactive | inactive | inactive | – | – | – | – |
| CN1CCN(c2cc3c(nn2)Oc2ccccc2N3C)CC1 | inactive | – | inactive | – | – | 2.38% [at 23.6 µM] | 0.457% [at 15.8 µM] | 7.5% [at 23.6 µM] |
| Nc1c2c(nc3c1CCC3)CCCC2 | inactive | inactive | inactive | inactive | inactive | – | – | – |
| CCOC(=O)COc1cc(-n2ncc(C(F)(F)F)c(C)c2=O)c(F)cc1Cl | 35.6 µM (active) | 31.7 µM (active) | 35.6 µM (active) | 43.6 µM (active) | – | – | – | – |
| O=C(O)CCCC[P+](c1ccccc1)(c1ccccc1)c1ccccc1 | inactive | inactive | inactive | inactive | inactive | – | – | – |
| COc1ccccc1OCC1CNC(=O)O1 (stereo unspecified) | inactive | inactive | inactive | inactive | inactive | – | – | – |
| CC(C#N)(CCC(=O)O)N=NC(C)(C#N)CCC(=O)O (stereo unspecified) | inactive | inactive | inactive | inactive | inactive | – | – | – |
| NC(CCC(=O)O)C(=O)O (stereo unspecified) | inactive | inactive | inactive | inactive | inactive | – | – | – |
| COCCOC[C@H](CC1(C(=O)NC2CCC(C(=O)O)CC2)CCCC1)C(=O)Oc1ccc2c(c1)CCC2 (stereo partly specified) | inactive | inactive | inactive | inactive | – | – | – | – |
